# Screening results (PubChem)
# CendR NRP1 mod – modulators of CendR peptide binding to NRP-1, primary screen, biochemical, fluorescence polarization, uHTS | inhibition, % at 25 µM | FAM-RPARPAR peptide binding to NRP-1 | Neuropilin-1 (Homo sapiens), O14786 | AID 602438, 2012 | 360,000 tested, 0.85% active;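 active = inhibition or corrected inhibition above about 18%, plus a signal ratio from 0.5 to 1.5, limit read from the data, passing the limit was not always enough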
# Target sequence (O14786 whole entry, looked up): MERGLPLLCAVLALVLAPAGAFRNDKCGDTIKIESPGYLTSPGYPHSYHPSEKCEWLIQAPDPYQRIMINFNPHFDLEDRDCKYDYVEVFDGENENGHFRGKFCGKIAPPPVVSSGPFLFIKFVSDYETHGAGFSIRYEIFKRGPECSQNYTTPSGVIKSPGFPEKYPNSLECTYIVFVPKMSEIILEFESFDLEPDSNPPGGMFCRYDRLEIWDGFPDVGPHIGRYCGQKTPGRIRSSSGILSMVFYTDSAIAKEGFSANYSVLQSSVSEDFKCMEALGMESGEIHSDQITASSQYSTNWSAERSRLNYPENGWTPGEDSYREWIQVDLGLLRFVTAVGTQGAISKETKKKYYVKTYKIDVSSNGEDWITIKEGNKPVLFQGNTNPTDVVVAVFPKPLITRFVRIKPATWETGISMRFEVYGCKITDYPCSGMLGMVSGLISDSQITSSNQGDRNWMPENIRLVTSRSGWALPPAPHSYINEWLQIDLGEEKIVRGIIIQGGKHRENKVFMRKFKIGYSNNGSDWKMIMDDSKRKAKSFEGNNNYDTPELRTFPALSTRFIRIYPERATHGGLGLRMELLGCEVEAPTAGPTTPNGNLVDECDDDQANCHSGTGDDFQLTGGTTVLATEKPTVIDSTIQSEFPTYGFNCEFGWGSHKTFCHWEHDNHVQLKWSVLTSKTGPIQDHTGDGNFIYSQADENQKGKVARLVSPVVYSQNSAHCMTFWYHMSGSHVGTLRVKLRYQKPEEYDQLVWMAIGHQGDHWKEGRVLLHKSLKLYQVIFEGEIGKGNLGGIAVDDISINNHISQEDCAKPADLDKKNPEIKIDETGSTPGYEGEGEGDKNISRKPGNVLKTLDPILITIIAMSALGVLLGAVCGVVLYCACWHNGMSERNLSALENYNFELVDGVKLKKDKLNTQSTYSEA
# A3A deaminase – APOBEC3A ssDNA deaminase inhibitors, primary screen, selectivity assay for APOBEC3G inhibitor project, biochemical, FAM/TAMRA oligo cleavage fluorescence; DNA dC->dU-editing enzyme APOBEC-3A (Homo sapiens), P31941; recombinant A3A, FAM/TAMRA ssDNA deamination fluorescence; inhibition, % at 20 µM; 330,000 tested, 0.41% active; AID 493011, 2011;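 active = at least 40% inhibition at 20 µM here, with at most 30% in a related deaminase screen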
# A3G deaminase – APOBEC3G DNA deaminase inhibitors, primary screen, biochemical, fluorescence, single-stranded DNA substrate, uHTS; 330,000 tested, 0.28% active; inhibition, % at 20 µM; recombinant A3G, ssDNA deamination FAM/TAMRA fluorescence; AID 493012, 2011; DNA dC->dU-editing enzyme APOBEC-3G (Homo sapiens), Q9HC16;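 active = inhibition of at least 40% at 20 µM, with no more than 30% in the related APOBEC3A deaminase screen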
# VLA-4 inh – inhibition in human VLA-4 binding assay, primary screen, VLA-4 allosteric modulator project, MLPCN library, flow cytometry, VLA-4 expressing cells. ligand binding flow cytometry. 330,000 tested, 0.2% active. Integrin alpha-4 (Homo sapiens), P13612. inhibition, % (about 7 µM as worked out from the volumes in the protocol); in the data active = inhibition above about 50%
# MIN6 prolif – inducers of MIN6 beta-cell proliferation, primary screen, ATP luminescence, uHTS; 330,000 tested, 0.29% active; MIN6 cells proliferation, ATPlite luminescence, 48 h; cells starved in 0.2% serum; 100% = growth in 10% serum; proliferation, % at 10 µM;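 active = compounds whose signal lies at least 3.5 SD above the mean of all wells on their plate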
# VLA-4 mod pick – retest of VLA-4 allosteric modulators, confirmation, cell-based, cherry-picked plates, U937, HUTS-21 LIBS antibody; shares compounds with VLA-4 inh; 1,300 tested, 2% active; inhibition, % at 6.7 µM; U937 cells, HUTS-21 LIBS mAb binding, flow cytometry; LDV ligand present at threefold Kd; in the data active = inhibition above about 40%
# A number is an active result; – = inactive; · = no result shown. An excerpt weighted towards active compounds, which were near 1.8% of everything screened.
SMILES,CendR NRP1 mod,A3A deaminase,A3G deaminase,VLA-4 inh,MIN6 prolif,VLA-4 mod pick
COc1ccc(NC(=O)CN2C(=O)NC(C)(C3CC3)C2=O)cc1S(=O)(=O)N1CCOCC1 (centres undefined),–,–,–,–,–,·
NS(=O)(=O)c1ccc(CNC(=O)C(Cc2ccccc2)NS(=O)(=O)c2ccccc2F)cc1 (centres undefined),–,–,–,–,–,–
O=C(CC1NC(=O)NC1=O)Nc1cccc2ccccc12 (centres undefined),–,–,–,–,–,·
O=C(NCc1ccc(Cl)cc1)N1CCN(Cc2ccccc2)CC1,–,–,–,–,–,·
CCCn1nc(C(=O)Nc2ccc3nc(N4CCOCC4)sc3c2)ccc1=O,–,–,–,·,–,·
Nc1nc(CN2CCN(c3ccccc3F)CC2)nc(Nc2ccccc2)n1,–,–,–,76,–,–
CN(C)S(=O)(=O)c1cccc(NC(=O)c2cc(-c3cccs3)nn2-c2ccccc2)c1,–,–,–,–,–,–
CC1CN(C(=O)Cn2c(=O)oc3ccccc32)CC(C)O1 (centres undefined),–,–,–,–,–,–
CCn1c(-c2ccc(-c3ccccc3)cc2)c[nH]c1=S,–,–,–,92.6,–,–
COc1cccc(N2CCN(C(=O)c3ccc(Cl)c(NC4=NC5CS(=O)(=O)CC5S4)c3)CC2)c1 (centres undefined),–,–,–,–,–,–
O=C(c1cc2nc(-c3ccc(Cl)cc3)cc(C(F)(F)F)n2n1)N1CCOCC1,–,–,–,–,–,–
COc1ccc(OC)c(C(C(=O)NC2CCCCC2)N(C(=O)c2snc(C(N)=O)c2N)c2ccccc2OC)c1 (centres undefined),–,–,–,–,–,·
CC1Cc2ccccc2N1C(=O)Cn1cnc2c1c(=O)n(C)c(=O)n2C (centres undefined),–,–,–,–,–,·
O=C(Nc1ccccc1)Nc1ccc(Cl)nc1Cl,–,–,–,–,–,·
Cc1ccc(C(=O)Nc2cc(C)nn2CCC#N)cc1,–,–,–,–,–,·
CSCCC(=O)N1CCC(n2nccc2NC(=O)CCc2ccccc2)CC1,–,–,–,–,–,·
Cc1cccc(NC(=O)C2CCN(C(=O)c3ccc(F)cc3)CC2)n1,–,–,–,–,–,–
CCOC(=O)c1cc(CC)sc1NC(=O)C(c1ccccc1)c1ccccc1,–,–,–,–,–,–
CC(C)[C@@H]1CN=C(N)N1C[C@@H]1CCCN1C[C@H](C)N1C[C@@H](Cc2ccccc2)N(CCc2ccc(Cl)c(Cl)c2)C1=N,–,–,–,53,–,–
O=C(COC(=O)c1ccc(Cl)cc1)NCC1CCCCC1,–,–,–,–,–,–
COCCCn1[nH]c2c3c(ccc2c1=O)C(=O)c1ccccc1C3=O,–,–,–,92,–,–
CNc1nc(C)nc(-n2nc(C)cc2C)n1,–,–,–,–,–,–
CCc1cc2c(=O)c(-c3nc4ccccc4n3C)coc2c(CN2CCC(C)CC2)c1O,–,–,–,·,–,·
COc1cc(CCCN2CCNC[C@@H]2Cc2ccc(O)cc2)cc(OC)c1OC,–,–,–,–,–,·
Cc1ccccc1CNC(=O)c1ccc2nc(N3CCOCC3)sc2c1,–,–,–,–,–,–
SMILES,CendR NRP1 mod,A3A deaminase,A3G deaminase,VLA-4 inh,MIN6 prolif,VLA-4 mod pick
O=C(O)c1cc(O)ccc1NC(=O)C(c1ccccc1)c1ccccc1,–,–,–,–,–,–
Cc1c(NC(=O)CCC(=O)N2CCCCC2)c(=O)n(-c2ccccc2)n1C,–,–,–,–,–,–
CN(CC(=O)Nc1ccc(F)cc1)C(=O)COc1ccccc1Cc1ccccc1,–,–,–,–,–,·
CCCc1ccc(-c2ccc(/C=C/C(=O)O)cc2)nc1,–,·,·,–,·,·
CCC(C(=O)OCC(=O)Nc1c(C)n(C)n(-c2ccccc2)c1=O)c1ccccc1 (centres undefined),–,–,–,–,–,–
O=C(c1cc(-c2ccco2)nc2ccccc12)N1CCN(Cc2ccccc2)CC1,–,–,–,–,–,–
COc1ccc(NS(=O)(=O)c2cc(-c3cnc(C4CC4)o3)ccc2C)cc1,–,–,–,–,–,·
FC(F)(F)c1nnc(-c2ccccc2)nc1Sc1ccc(Cl)cc1,–,–,–,72.1,–,50.0
COc1ccc(Cc2nc3ccc(S(N)(=O)=O)cc3[nH]2)cc1OC,·,–,–,102,–,–
O=C(Nc1ccccc1)OCc1cnc(Cl)s1,–,–,–,–,–,–
Cc1cc2nc3c(c(=O)n2[nH]1)CCCC3,–,–,–,91,–,–
CCOC(=O)CN1C(=O)N[C@@H](c2ccccc2)[C@@H](C(=O)OC)[C@H]1C,–,–,–,–,–,·
O=C(COC(=O)c1c(F)cccc1Cl)NCC1CCCCC1,–,–,–,–,–,–
COc1ccc2[nH]c3c(Cl)ncnc3c2c1,–,–,–,–,–,–
Cc1cccn2c(=O)c(C(=O)NC3CCCCC3)c(O)nc12,–,–,–,–,–,·
CCOC(=O)CNC(=O)c1ccc2[nH]c3ccccc3c2c1,–,–,–,–,–,–
COc1cc(/C=C/C(=O)OCC(=O)Nc2ccc3c(c2)OCO3)ccc1O,–,–,–,–,–,·
COC(=O)c1c(C)nc2ccccc2c1-c1ccccc1,–,–,–,–,–,·
O=C(Nc1ccc(Cl)c(Cl)c1)OCc1cnc(Cl)s1,–,–,–,–,–,–
CC(=O)c1cccc(NC(=O)CSc2nc(=O)n(CCN3CCOCC3)c3c2CCCC3)c1,–,–,–,–,–,·
FC(F)(F)c1ccccc1Cc1c(-c2cccc(Br)c2)nc2c3ccccc3ccn12,–,·,·,·,·,·
COc1ccc(N(C(=O)c2cnsn2)C(C(=O)NC2CCCCC2)c2ccncc2)cc1 (centres undefined),–,–,–,–,–,–
CC1=C(C(=O)OCC2CCCO2)C(c2ccncc2)C2=C(CCCC2=O)N1 (centres undefined),–,–,–,92,–,–
O=c1c2[nH]c3cccc(Cl)c3c2ncn1Cc1ccco1,–,–,–,–,–,–
O=C(O)c1ccc(NC2OC[C@@H](O)[C@H](O)[C@H]2O)cc1 (some centres undefined),–,–,–,59,–,–
O=C(Nc1ccc(Cl)c(Cl)c1)OCc1cncs1,–,–,–,–,–,–
C[C@H](CO)N1C[C@H](C)[C@@H](CN(C)C(=O)Nc2ccccc2)Oc2ccc(NC(=O)Cc3ccccc3)cc2C1=O,–,–,–,–,–,·
C[C@@H](CN1CCC[C@H]1CN1C(N)=NC[C@@H]1Cc1ccccc1)N1C[C@@H](Cc2ccccc2)N(CCc2ccc(Cl)c(Cl)c2)C1=N,–,–,–,–,–,·
